A short description of experiment [1]: small molecules captured by biotinylated probe aFSTL3 – biochemical, small-molecule microarray, fluorescence 635/667, stem cell growth factor project, primary screen (AID 1064).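 Further: measures binding of the biotinylated anti-FSTL3 antibody to printed compounds.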 Particulars: higher = more signal.
A short description of experiment [2]: binders from COS7 lysate, DM2A8 probe, primary screen, torsin A project, cell lysate, small-molecule microarray, fluorescence 635/667 (AID 1065). The settings on record: higher = more signal, COS7 lysate expressing mutant human TOR1A.
A short description of experiment [3]: small molecules captured by biotinylated probe aFGF2 – biochemical, small-molecule microarray, fluorescence 635/667, stem cell growth factor project, primary screen (AID 1067).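 Further: measures binding of biotinylated aFGF2 protein to printed compounds on slides; z-score merges feature fluorescence and signal-to-noise across triplicate slides.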 Particulars: higher = more signal.
A short description of experiment [4]: small molecules captured by biotinylated probe aFGF10 – biochemical, small-molecule microarray, fluorescence 635/667, stem cell growth factor project, primary screen (AID 1071).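 Further: score merges 667 nm spot intensity and signal to noise from triplicate slides.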 Particulars: higher = more signal.
The target of experiment [5] is Neurogenic locus notch homolog protein 2 (Homo sapiens) (UniProt Q04721). In words: small molecules binding Notch2 protein – biochemical, small-molecule microarray, 635 nm fluorescence, stem cell growth factors, primary screen (AID 1073). The settings on record: higher = more signal.
Chain of Neurogenic locus notch homolog protein 2 (Homo sapiens) (Q04721 whole entry, looked up, canonical isoform): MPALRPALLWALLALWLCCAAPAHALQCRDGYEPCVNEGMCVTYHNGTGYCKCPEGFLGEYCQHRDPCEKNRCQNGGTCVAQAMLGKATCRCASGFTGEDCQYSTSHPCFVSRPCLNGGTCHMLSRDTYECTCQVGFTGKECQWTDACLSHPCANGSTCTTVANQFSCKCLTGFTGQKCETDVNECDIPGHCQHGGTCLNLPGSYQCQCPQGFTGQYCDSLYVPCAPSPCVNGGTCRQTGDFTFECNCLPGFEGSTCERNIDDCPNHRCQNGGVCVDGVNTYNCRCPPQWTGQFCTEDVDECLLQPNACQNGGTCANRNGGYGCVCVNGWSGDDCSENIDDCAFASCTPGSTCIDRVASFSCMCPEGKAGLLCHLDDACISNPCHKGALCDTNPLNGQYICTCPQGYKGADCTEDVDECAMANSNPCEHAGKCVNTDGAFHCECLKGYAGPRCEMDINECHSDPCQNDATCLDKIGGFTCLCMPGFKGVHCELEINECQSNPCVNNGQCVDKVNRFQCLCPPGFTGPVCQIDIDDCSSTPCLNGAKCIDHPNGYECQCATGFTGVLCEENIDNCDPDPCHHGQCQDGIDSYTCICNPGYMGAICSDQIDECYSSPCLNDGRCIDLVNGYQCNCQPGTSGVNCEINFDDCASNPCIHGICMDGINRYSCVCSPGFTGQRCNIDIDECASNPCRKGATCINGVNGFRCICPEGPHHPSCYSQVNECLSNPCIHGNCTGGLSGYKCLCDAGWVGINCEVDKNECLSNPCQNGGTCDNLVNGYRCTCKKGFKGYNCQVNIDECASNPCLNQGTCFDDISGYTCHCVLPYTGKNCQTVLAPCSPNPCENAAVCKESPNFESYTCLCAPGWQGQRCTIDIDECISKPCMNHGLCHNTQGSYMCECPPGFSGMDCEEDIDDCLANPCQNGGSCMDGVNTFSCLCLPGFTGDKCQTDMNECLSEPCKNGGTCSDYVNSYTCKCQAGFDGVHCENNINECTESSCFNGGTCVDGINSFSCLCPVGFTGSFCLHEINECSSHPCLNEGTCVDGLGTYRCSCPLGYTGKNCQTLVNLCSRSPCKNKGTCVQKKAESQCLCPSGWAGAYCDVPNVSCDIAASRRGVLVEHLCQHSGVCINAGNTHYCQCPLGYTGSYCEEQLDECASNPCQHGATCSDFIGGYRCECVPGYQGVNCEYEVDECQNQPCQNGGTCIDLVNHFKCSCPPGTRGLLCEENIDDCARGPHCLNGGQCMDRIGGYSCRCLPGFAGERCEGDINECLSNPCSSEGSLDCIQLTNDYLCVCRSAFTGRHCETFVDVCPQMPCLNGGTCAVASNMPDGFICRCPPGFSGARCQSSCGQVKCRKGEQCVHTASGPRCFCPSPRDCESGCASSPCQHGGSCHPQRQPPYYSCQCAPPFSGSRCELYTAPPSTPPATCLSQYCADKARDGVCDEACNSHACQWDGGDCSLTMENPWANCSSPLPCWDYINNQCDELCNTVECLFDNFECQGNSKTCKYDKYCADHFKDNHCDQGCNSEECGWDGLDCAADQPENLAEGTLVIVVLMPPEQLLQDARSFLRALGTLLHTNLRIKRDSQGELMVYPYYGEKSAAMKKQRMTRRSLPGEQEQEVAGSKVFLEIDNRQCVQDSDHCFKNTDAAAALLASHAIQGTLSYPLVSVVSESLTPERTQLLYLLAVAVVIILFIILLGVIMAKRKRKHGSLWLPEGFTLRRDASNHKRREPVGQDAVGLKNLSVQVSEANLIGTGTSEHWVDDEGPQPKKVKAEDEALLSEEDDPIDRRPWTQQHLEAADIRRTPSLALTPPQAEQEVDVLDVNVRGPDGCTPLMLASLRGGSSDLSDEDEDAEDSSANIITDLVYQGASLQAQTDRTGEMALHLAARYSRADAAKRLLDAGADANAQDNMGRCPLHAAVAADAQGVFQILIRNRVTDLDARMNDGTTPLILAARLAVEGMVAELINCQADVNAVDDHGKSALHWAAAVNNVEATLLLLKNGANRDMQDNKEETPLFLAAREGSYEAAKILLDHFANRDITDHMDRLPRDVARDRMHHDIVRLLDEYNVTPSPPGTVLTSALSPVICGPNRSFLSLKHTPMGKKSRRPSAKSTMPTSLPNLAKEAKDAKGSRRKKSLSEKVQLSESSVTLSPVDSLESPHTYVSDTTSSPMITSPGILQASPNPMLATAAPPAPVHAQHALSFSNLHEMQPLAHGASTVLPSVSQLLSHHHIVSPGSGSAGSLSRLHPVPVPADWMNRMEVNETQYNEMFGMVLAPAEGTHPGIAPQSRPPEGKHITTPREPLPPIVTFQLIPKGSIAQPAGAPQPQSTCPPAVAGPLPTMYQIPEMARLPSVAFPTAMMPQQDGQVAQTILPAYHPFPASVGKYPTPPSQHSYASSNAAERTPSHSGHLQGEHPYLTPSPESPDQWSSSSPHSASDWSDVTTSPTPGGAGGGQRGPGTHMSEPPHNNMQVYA
Experiment [6] deals with Pro-neuregulin-1, membrane-bound isoform (Homo sapiens) (UniProt Q02297). In words: small molecules binding neuregulin-1 protein – biochemical, small-molecule microarray, fluorescence 635/667, psychiatric disease protein project, primary screen (AID 1075).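 Further: score combines 667 nm spot fluorescence with signal to noise.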 Particulars: NRG1 binding, 635 nm fluorescence, higher = more signal.
Chain of Pro-neuregulin-1, membrane-bound isoform (Homo sapiens) (Q02297 whole entry, looked up, the tested form may be a part, canonical isoform): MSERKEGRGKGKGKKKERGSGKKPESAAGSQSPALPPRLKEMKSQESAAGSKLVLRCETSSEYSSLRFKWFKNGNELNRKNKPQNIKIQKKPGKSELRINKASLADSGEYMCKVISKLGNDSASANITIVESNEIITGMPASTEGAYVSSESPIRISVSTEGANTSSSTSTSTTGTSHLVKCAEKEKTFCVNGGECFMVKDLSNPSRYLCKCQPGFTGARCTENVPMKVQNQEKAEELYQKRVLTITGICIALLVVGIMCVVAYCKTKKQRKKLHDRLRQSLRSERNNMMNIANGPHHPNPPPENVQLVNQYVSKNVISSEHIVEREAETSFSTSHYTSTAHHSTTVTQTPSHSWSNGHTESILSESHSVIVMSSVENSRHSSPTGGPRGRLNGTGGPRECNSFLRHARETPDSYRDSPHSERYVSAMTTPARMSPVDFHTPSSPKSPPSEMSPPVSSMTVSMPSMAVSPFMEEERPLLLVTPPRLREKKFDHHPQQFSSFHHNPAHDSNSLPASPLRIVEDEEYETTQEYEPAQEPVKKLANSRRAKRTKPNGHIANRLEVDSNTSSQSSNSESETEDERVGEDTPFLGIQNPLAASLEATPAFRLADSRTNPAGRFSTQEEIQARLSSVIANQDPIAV
The test system of experiment [7] is Neuregulin-1 EGF-like domain. In words: small molecules binding NRG1 EGF domain – biochemical, small-molecule microarray, 635 nm fluorescence, primary screen (AID 1081).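 Further: binding of the protein to compounds printed on small-molecule microarray slides.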 The settings on record: higher = more signal.
Experiment [8] is described as follows: FRG1 expression reporter modulators in myotubes – cell-based, C2C12 myotubes, firefly/Renilla luciferase, luminescence, FRG1 inhibition for FSHD, primary screen (AID 1084). The settings on record: FRG1 promoter luciferase, higher = more signal, called active from +8 up or from −8 down.
Experiment [9] is described as follows: small molecules captured by biotinylated probe aFST – biochemical, small-molecule microarray, fluorescence 635/667, stem cell growth factor project, primary screen (AID 1086).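 Further: score merges 667 nm fluorescence with signal-to-noise of each printed compound spot.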 The settings on record: higher = more signal.
Experiment [10] is described as follows: binders of probe aHhip on microarray, primary screen, stem cell growth factor project, biochemical, small-molecule microarray, fluorescence 635/667 (AID 1087).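 Further: score merges spot fluorescence at 667nm with spot signal to noise ratio.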 The settings on record: higher = more signal.
Experiment [11] deals with PRMT1 (protein arginine N-methyltransferase 1). In words: small molecules binding arginine methyltransferase PRMT1 – biochemical, small-molecule microarray, 635 nm fluorescence, primary screen (AID 1088).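 Further: binding of Prmt1 protein to compounds spotted on small-molecule microarray slides.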 The settings on record: higher = more signal.
Experiment [12] is described as follows: growth effects on S. cerevisiae YJM789 – YJM789 clinical isolate, OD600, 24 h, basal, primary screen (AID 1089).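 Further: growth of clinical yeast isolate S. cerevisiae YJM 789 seeded 1000 cells per well; test concentration not given here.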 Particulars: higher = more signal, called active from +8 up or from −8 down.
Experiment [13] in a line: S. pombe growth modifiers, basal conditions – strain 972, OD600, 24 h, no modulator, primary screen (AID 1090).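 Further: basal condition with compound alone and no growth modifier present; test concentration not given here.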 The settings on record: S. pombe 972 growth, higher = more signal, called active from +8 up or from −8 down.
Experiment [14] can be described thus: budding yeast growth modifiers under rapamycin – strain BY4716, OD600, 96 h, primary screen (AID 1091). Further: test concentration not given here. Particulars: S. cerevisiae BY4716 + rapamycin, higher = more signal, called active from +8 up or from −8 down.
Experiment [15] addresses Torsin-1A-interacting protein 2 (Homo sapiens) (UniProt Q8NFQ8). In words: small molecules binding lysate-expressed LULL1 – cell lysate, human LULL1 lysate, 635/667 nm fluorescence, primary screen (AID 1092).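 Further: probe is lysate of COS7 cells overexpressing human LULL1; score merges per-feature 667 nm fluorescence with signal-to-noise.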 The settings on record: small-molecule microarray, hLULL1 lysate binding, 635 nm fluorescence; higher = more signal.
A short description of experiment [16]: optical density change of DRC41 E. coli – strain DRC41, OD650, 24 h, E. coli filamentation project, primary screen (AID 1093).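 Further: MC1000 strain lacking acrAB efflux and sulA so SOS filamentation is blocked; test concentration not given here.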 The settings on record: E. coli DRC41 growth, higher = more signal, called active from +8 up or from −8 down.
Experiment [17] can be described thus: probe aLefty2 binding to arrayed compounds – biochemical, biotinylated probe, 635/667 nm fluorescence, primary screen (AID 1094).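 Further: score merges spot fluorescence near 667 nm with spot signal-to-noise ratio.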 Particulars: small-molecule microarray, higher = more signal.
The test system of experiment [18] is Noggin (protein binding on small-molecule microarray). In words: small molecules binding Noggin protein – biochemical, 635/667 nm fluorescence, primary screen (AID 1095).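 Further: score merges 667 nm feature fluorescence with signal to noise over triplicate slides.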 The settings on record: 635 nm fluorescence, higher = more signal.
The target of experiment [19] is Neurogenic locus notch homolog protein 3 (Homo sapiens) (UniProt Q9UM47). In words: small molecules binding NOTCH3 protein – biochemical, 635/667 nm fluorescence, primary screen (AID 1096). The settings on record: small-molecule microarray, 635 nm fluorescence, higher = more signal.
The nature of experiment [20]: probe aEGFR binding to arrayed compounds – biochemical, biotinylated probe, 635/667 nm fluorescence, primary screen (AID 1097).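 Further: probe is a biotinylated anti-EGFR antibody binding compounds printed on slides; score combines fluorescence near 667 nm and signal to noise of each spot.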 Particulars: small-molecule microarray, higher = more signal.

These results are taken from PubChem BioAssay.

Active and inactive are the calls of the source.

Chain of Torsin-1A-interacting protein 2 (Homo sapiens) (Q8NFQ8 whole entry, looked up): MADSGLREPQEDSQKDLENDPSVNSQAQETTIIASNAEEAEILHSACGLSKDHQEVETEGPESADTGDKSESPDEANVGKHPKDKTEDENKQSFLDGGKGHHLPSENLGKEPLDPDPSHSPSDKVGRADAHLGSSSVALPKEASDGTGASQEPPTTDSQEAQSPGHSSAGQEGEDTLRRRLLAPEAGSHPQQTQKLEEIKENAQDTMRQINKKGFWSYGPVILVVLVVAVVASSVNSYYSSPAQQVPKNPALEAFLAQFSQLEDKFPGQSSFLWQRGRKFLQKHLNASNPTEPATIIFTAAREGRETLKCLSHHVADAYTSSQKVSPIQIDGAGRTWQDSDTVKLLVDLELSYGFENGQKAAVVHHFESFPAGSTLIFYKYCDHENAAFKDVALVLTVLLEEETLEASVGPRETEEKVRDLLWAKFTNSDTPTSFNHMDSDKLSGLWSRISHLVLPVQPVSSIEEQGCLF

`COc1ccc([Si](C)(C)[C@@H]2[C@@H](CC(=O)N3Cc4ccccc4C[C@H]3CO)O[C@]3(C(=O)N(Cc4cccc(N5CCOC5=O)c4)c4ccccc43)[C@H]2C)cc1`: the composite z-score in [1] is -0.38; in experiment [2] it was 0.671; in experiment [3], -0.0264; in experiment [4] it was 0.147; in experiment [5] it was 0.331; in [6], 0.309. For the same compound, the composite z-score in experiment [7] was 0.876; in experiment [9], 0.0495; in experiment [10], -0.0618; in experiment [11] it was 1.56; in experiment [15], 1.15; in experiment [17] it was -0.121. In addition, the composite z-score was 1.42 in experiment [18], 1.12 in [19] and -0.0972 in [20]. Moreover, the z-score in experiment [8] was -1.64 (inactive); in [12], -1.45 (inactive); in experiment [13] it was 0.837 (inactive); in experiment [14], 1.77 (inactive); in [16], 0.742 (inactive).

On to `COc1ccc(C(=O)Nc2cccc(CN3C(=O)[C@]4(O[C@H](CC(=O)N5Cc6ccccc6C[C@H]5CO)[C@@H]([Si](C)(C)c5ccc(OC)cc5)[C@@H]4C)c4ccccc43)c2)cc1`, for which the composite z-score in [1] was -0.24; in experiment [2], 0.822; in [3], -0.159; in experiment [4], 0.426; in [5], 0.424; in experiment [6], 0.466. The composite z-score is 0.762 in experiment [7]; 0.208 in experiment [9]; -0.211 in experiment [10]; 1.55 in [11]; 0.906 in [15]; -0.186 in [17]. Also, the composite z-score is 1.73 in experiment [18], 1.1 in experiment [19] and -0.027 in experiment [20]. Besides, the z-score is -1.66 (inactive) in [8]; 0.143 (inactive) in experiment [12]; 1.46 (inactive) in experiment [13]; 1.79 (inactive) in [14]; 2.31 (inactive) in [16].

In the case of `CCOC(=O)C[C@H]1[C@H](OC(=O)Cc2ccc3c(c2)OCO3)[C@@H](NC(=O)Cc2ccc(OC)cc2)c2cc(OCCCO)ccc2N1C(=O)Cc1ccc(OC)cc1`, the composite z-score was -0.199 in experiment [1]; 0.225 in experiment [2]; -0.128 in [3]; 0.209 in experiment [4]; 0.121 in [5]; 0.007 in [6]. In addition, the composite z-score in experiment [7] is 0.501; in experiment [9], 0.255; in experiment [10], 0.132; in [11], 0.433; in experiment [15], 1.3; in experiment [17], -0.0616. For the same compound, the composite z-score is -0.102 in experiment [18], 0.194 in [19] and -0.157 in experiment [20]. The z-score was -3.1 (inactive) in experiment [8]; -0.449 (inactive) in [12]; 0.531 (inactive) in experiment [13]; -0.495 (inactive) in experiment [14]; 0.503 (inactive) in experiment [16].

In the case of `C=CCC(OC(C)=O)[C@@H]1[C@@H](N(Cc2ccc(-c3ccccc3)cc2)C(=O)c2cccc3ccccc23)c2cc(OCCCO)ccc2N1C(=O)Cc1ccc(OC)cc1` (stereo not given in full), the composite z-score is 0.0714 in experiment [1]; -0.205 in experiment [2]; -0.108 in experiment [3]; -0.234 in experiment [4]; -0.559 in experiment [5]; -0.229 in experiment [6]. Also, the composite z-score was -0.757 in experiment [7]; 0.165 in experiment [9]; 3.52 in experiment [10]; -0.159 in experiment [11]; -0.203 in [15]; 0.0748 in [17]. Also, the composite z-score was 0.417 in [18], -0.477 in [19] and 0.122 in experiment [20]. Also, the z-score in experiment [8] was -0.72 (inactive); in [12], -0.774 (inactive); in experiment [13] it was 0.0643 (inactive); in experiment [14] it was -0.631 (inactive); in experiment [16] it was -1.09 (inactive).

Take `CC(C)N1C(=O)c2ccccc2[C@](C)(C(=O)NCC(F)(F)F)[C@@H]1c1ccc(CO)cc1`: the composite z-score in experiment [1] is 0.531; in [2], -0.226; in experiment [3], -0.0698; in [4], -1; in experiment [5], -0.334; in experiment [6] it was 0.583. Besides, the composite z-score in [7] was 0.107; in experiment [9], -0.299; in experiment [10], -0.105; in [11], -0.42; in [15], 1.64; in experiment [17], 0.146. Further, the composite z-score in [18] was -1.4; in [19], -0.445; in experiment [20] it was -0.179. Also, the z-score is -0.229 (inactive) in [8]; -0.337 (inactive) in experiment [12]; -0.837 (inactive) in experiment [13]; -0.674 (inactive) in [14]; 0.537 (inactive) in experiment [16].
